Test results published in PubChem BioAssay AID2763 (National Center for Advancing Translational Sciences (NCATS), 2010).
Results filed as inconclusive are left out. Calls of active or inactive are those of the source. Calls follow the shape of the dose curve; as a rule, active = well fitted inhibition curve with a large enough effect; inconclusive = small, poorly fitted or top-dose-only effect, or effect the other way; inactive = no such curve, though single readings can be large or run the other way.

Test: Concentration response confirmation VP16 counterscreen for inhibitors of ROR gamma transcriptional activity; also: nearly all actives have a fitted effect of over 70% in size
Details: Drosophila S2 Gal4-VP16 UAS-luciferase, luminescence, 20 h; series mostly up to 46.1 µM
From the text: NIH Molecular Libraries Probe Production Network [MLPCN] NIH Chemical Genomics Center [NCGC] MLPCN Grant: R03 DA026211-01 Assay Provider: Dan Littman, New York University Assay Overview: The retinoic acid-related orphan receptor (ROR) gamma is a transcription factor that has a central role in the differentiation of Th17 cells, a subset of T helper cells that secrete the inflammatory cytokines IL-17, IL-17F, and IL-22. Th17 cells have been implicated in graft versus host disease, autoimmune disease and asthma. ROR gamma is induced in naive T helper cells in the presence of TGF-beta combined with IL-6, IL-21, or IL-23, and thereafter directs the expression of the Th17 lineage cytokines. To identify nonspecific inhibitors, a Drosophila Schneider cell line was stably transfected with two vectors: a gene expressing a fusion of the Gal4 DNA binding domain and the transactivation domain of the viral transcription factor VP16, under the control of the metallothionine promoter and a Photinus luciferase reporter regulated by the Gal4 binding site enhancer, UAS. […] Small molecule inhibitors that inhibit components common to the RORgt and VP16 assays, such as the Gal4 DNA binding domain or the UAS luciferase reporter, will be active in both assays and thus scored as nonspecific.
Assay Protocol Summary: For screening, 600 cells in 4 uL/well were dispensed into white solid 1536-well plates (Grenier) using a solenoid-based dispenser. Following transfer of 23 nL compound or DMSO vehicle by a pin tool, the plates were incubated 1 hr at ambient temperature, and 1 uL/well copper sulfate (700 uM final concentration) was added. The plates were centrifuged 15 s at 1000 RPM and incubated 20 hr at ambient temperature. After addition of 1.5 uL Photinus luciferase detection reagent, the plates were incubated 10 min at ambient temperature and then read by an ViewLux (Perkin Elmer) to detect luminescence.
Potency is read from the fitted curve at half-maximal effect.

Compound | Potency
COc1cc(C(=O)N/N=C/C23CC[C@@H](O)CC2(O)CC[C@@H]2[C@@H]3CCC3(C)C(C4=CC(=O)OC4)CCC23O)ccc1O (stereo partly drawn) | inactive
Cn1ncnc2c(=O)n(C)c(=O)nc1-2 | 0.445 µM (active)
Cc1cc(S(=O)(=O)NC(C)C)ccc1OCC(=O)N1CCN(Cc2ccc3c(c2)OCO3)CC1 | 11.2 µM (active)
O=C(c1ccco1)c1cn(Cc2ccccc2Cl)c2ccccc12 | inactive
O=C(Nc1ncc(Cc2ccccc2)s1)C1=NCCN1 | 19.9 µM (active)
OC(COCc1ccc(Cl)cc1)CN1CC=C(c2ccccc2)CC1 (stereo not drawn) | inactive
CCCCNS(=O)(=O)c1ccc(OCC(=O)N2CCN(Cc3ccc4c(c3)OCO4)CC2)cc1 | 22.3 µM (active)
CCCNS(=O)(=O)c1ccc(OCC(=O)N2CCN(Cc3ccc4c(c3)OCO4)CC2)cc1 | 25 µM (active)
